Test results from PMC5540273 (PLoS ONE, 2017).

Each compound was assayed on T1, CDC2L5. Conditions: concentration: 1 μM, replicates: in singlicate; n = 1.
T1 construct: gene CDK13
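Also: KINOMEscan kinase panel screen.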

Row | SMILES | %Inh
1 | N#CC1(c2cccc(C(=O)Nc3cccc(Oc4ccc5nc(NC(=O)C6CC6)sc5n4)c3)c2)CC1 | 6%
2 | Cc1ccc(C)c(NC(=O)Nc2ccc(C)c(-c3ccc(C(=O)Nc4ccncc4)cc3)c2)c1 [GSK1398473] | 0%
3 | O=C(Nc1n[nH]c2nc(-c3ccccc3O)ccc12)C1CC1 [SB-711880] | 11%
4 | CCn1c(-c2nonc2N)nc2c(-c3ccccc3)ncc(OCCCN)c21.O=C(O)C(F)(F)F.O=C(O)C(F)(F)F [GSK260205] | 0%
5 | Cl.Cl.NC(CNC(=O)c1cc(Br)c(-c2ccnc3[nH]ccc23)s1)c1ccccc1 (stereo not shown) [GSK1322949] | 0%
6 | CCOc1nccc(-c2c(-c3ccc(F)cc3)ncn2C2CCNCC2)n1 [SB-249175] | 34%
7 | COc1cccc2c(-c3ccncc3)c(-c3ccc(F)cc3)nn12 [GW468513] | 0%
8 | CC(C)c1nc(-c2cccc(NS(=O)(=O)c3c(F)cccc3F)c2)c(-c2ccnc(Nc3ccc(N4CCOCC4)nc3)n2)s1.Cl [GSK1723980] | 79%
9 | O=C(Nc1n[nH]c2cc(-c3cccs3)ccc12)C1CC1 [SB-731284] | 85%
10 | Cc1ccc(NC(=O)c2cccc(N3CCCCC3)c2)cc1-c1ccc(C(=O)NCC2CC2)cc1 [GSK1917008] | 0%
11 | Cl.O=C(Nc1ccc(Oc2ccc3[nH]c(NC(=O)c4ccco4)nc3c2)cc1)Nc1cc(C(F)(F)F)ccc1F [GW683134] | 0%
12 | Cn1cc(-c2ccc3c(c2)CCN3C(=O)Cc2cc(F)cc(C(F)(F)F)c2)c2c(N)ncnc21 [GSK2635225] | 0%
13 | COc1cc(Nc2nccc(N3CCC(NS(=O)(=O)c4ccc(NC(C)=O)cc4)CC3)n2)cc(OC)c1OC [GSK1379825] | 0%
14 | O=C1NC(=O)C(c2ccccc2Cl)=C1Nc1cccc(Cl)c1 [SB-342409] | 0%
15 | Cc1cc(-c2ccnc(Nc3cccc(C#N)c3)n2)cc(C)c1O [GSK1440913] | 0%
16 | CC(C)NCC(Cc1ccccc1)NC(=O)c1cc(Br)c(-c2ccnc3[nH]ccc23)s1.Cl.Cl (stereo not shown) [GSK1383281] | 0%
17 | Nc1ncc(-c2ccc3nccc(-c4ccncc4)c3c2)cc1S(=O)(=O)N1CCCCC1 [GSK1693850] | 0%
18 | COc1cc(Nc2ccnc3cc(-c4ccncc4)ccc23)cc(OC)c1OC.Cl [GW494610] | 0%

Row | SMILES | %Inh
19 | COC(=O)Nc1nc2ccc(Oc3ccc(NC(=O)Nc4cc(C(F)(F)F)ccc4F)cc3)cc2[nH]1.Cl [GW654607] | 6%
20 | c1ccc(Oc2ccc(Nc3ccnc4cc(-c5ccc(CN6CCCCC6)o5)ccc34)cc2)nc1 [GW567143] | 0%
21 | COc1cccc(CC(=O)N2CCc3cc(-c4cn(C)c5ncnc(N)c45)ccc32)c1 [GSK2608899] | 0%
22 | COc1ccc(C)c(Nc2ccnc(Nc3ccc(-c4cnc[nH]4)cc3)n2)c1.Cl [GW784041] | 0%
23 | CCNC(=O)/C=C/c1n[nH]c2cc(Sc3ccccc3C(=O)NC)ccc12 | 9%
24 | Cl.N#CCc1ccc(Nc2nccc(Nc3ccc(Oc4ccccc4)cc3)n2)cc1 [GW639905] | 0%
25 | CC(=O)Nc1cn2nc(Oc3cccc(NC(=O)c4cccc(C(F)(F)F)c4)c3)ccc2n1 | 0%
26 | CCNc1nccc(-c2c(-c3ccc(F)cc3)ncn2C2CCN(C)CC2)n1 | 0%
27 | COC(=O)Nc1nc2cc(Oc3ccc(NC(=O)Nc4cccc(SC)c4)cc3)ccc2[nH]1.Cl [GW697999] | 0%
28 | Fc1cc(Cl)ccc1Nc1ccnc2cc(-c3ccc(CN4CCOCC4)o3)ccc12 [GW560109] | 0%
29 | NCCC(NC(=O)c1cc(Br)c(-c2ccnc3[nH]ccc23)s1)c1ccccc1.O=C(O)C(F)(F)F.O=C(O)C(F)(F)F (stereo not shown) [GSK1307810] | 0%
30 | Cc1ccc(O)cc1Nc1ccnc2cc(-c3ccc(CN4CCCCC4)o3)ccc12 [GW557777] | 0%
31 | CCn1cnc2c(NCc3ccccc3)ncnc21 [SKF-96418] | 10%
32 | CN(c1ccc(F)c(NC(=O)c2cccc(OC(C)(C)C#N)c2Cl)c1)c1ccc2nc(NC(=O)C3CC3)sc2n1 | 0%
33 | Cn1cc(-c2ccc3c(c2)CCN3C(=O)Cc2cc(F)cc(F)c2F)c2c(N)ncnc21 [GSK2634140] | 0%
34 | CN(C)c1ncnc2nc[nH]c12 [SKF-31736] | 11%
35 | O=C(O)C(F)(F)F.O=c1[nH]ccc2nc(N[C@@H]3CCNC3)nc(Nc3ccc4c(c3)S(=O)(=O)CC4)c12 [GSK2181306] | 0%
36 | Cc1ccc(NC(=O)c2ccc(Cl)c(Cl)c2)cc1-c1ccc(C(=O)Nc2ccncc2)cc1 [GSK1398460] | 0%

Each compound was assayed on T2, CDK11. Conditions: concentration: 1 μM, replicates: in singlicate; n = 1.
T2 construct: gene CDK19

Row | SMILES | %Inh
37 | N#CC1(c2cccc(C(=O)Nc3cccc(Oc4ccc5nc(NC(=O)C6CC6)sc5n4)c3)c2)CC1 | 24%
38 | Cc1ccc(C)c(NC(=O)Nc2ccc(C)c(-c3ccc(C(=O)Nc4ccncc4)cc3)c2)c1 [GSK1398473] | 74%
39 | O=C(Nc1n[nH]c2nc(-c3ccccc3O)ccc12)C1CC1 [SB-711880] | 0%
40 | CCn1c(-c2nonc2N)nc2c(-c3ccccc3)ncc(OCCCN)c21.O=C(O)C(F)(F)F.O=C(O)C(F)(F)F [GSK260205] | 0%
41 | Cl.Cl.NC(CNC(=O)c1cc(Br)c(-c2ccnc3[nH]ccc23)s1)c1ccccc1 (stereo not shown) [GSK1322949] | 42%
42 | CCOc1nccc(-c2c(-c3ccc(F)cc3)ncn2C2CCNCC2)n1 [SB-249175] | 12%
43 | COc1cccc2c(-c3ccncc3)c(-c3ccc(F)cc3)nn12 [GW468513] | 8%
44 | CC(C)c1nc(-c2cccc(NS(=O)(=O)c3c(F)cccc3F)c2)c(-c2ccnc(Nc3ccc(N4CCOCC4)nc3)n2)s1.Cl [GSK1723980] | 0%
45 | O=C(Nc1n[nH]c2cc(-c3cccs3)ccc12)C1CC1 [SB-731284] | 0%
46 | Cc1ccc(NC(=O)c2cccc(N3CCCCC3)c2)cc1-c1ccc(C(=O)NCC2CC2)cc1 [GSK1917008] | 8%
47 | Cl.O=C(Nc1ccc(Oc2ccc3[nH]c(NC(=O)c4ccco4)nc3c2)cc1)Nc1cc(C(F)(F)F)ccc1F [GW683134] | 88%
48 | Cn1cc(-c2ccc3c(c2)CCN3C(=O)Cc2cc(F)cc(C(F)(F)F)c2)c2c(N)ncnc21 [GSK2635225] | 95.2%
49 | COc1cc(Nc2nccc(N3CCC(NS(=O)(=O)c4ccc(NC(C)=O)cc4)CC3)n2)cc(OC)c1OC [GSK1379825] | 0%
50 | O=C1NC(=O)C(c2ccccc2Cl)=C1Nc1cccc(Cl)c1 [SB-342409] | 0%
51 | Cc1cc(-c2ccnc(Nc3cccc(C#N)c3)n2)cc(C)c1O [GSK1440913] | 0%
52 | CC(C)NCC(Cc1ccccc1)NC(=O)c1cc(Br)c(-c2ccnc3[nH]ccc23)s1.Cl.Cl (stereo not shown) [GSK1383281] | 31%
53 | Nc1ncc(-c2ccc3nccc(-c4ccncc4)c3c2)cc1S(=O)(=O)N1CCCCC1 [GSK1693850] | 73%
54 | COc1cc(Nc2ccnc3cc(-c4ccncc4)ccc23)cc(OC)c1OC.Cl [GW494610] | 2%
55 | COC(=O)Nc1nc2ccc(Oc3ccc(NC(=O)Nc4cc(C(F)(F)F)ccc4F)cc3)cc2[nH]1.Cl [GW654607] | 87%

Row | SMILES | %Inh
56 | c1ccc(Oc2ccc(Nc3ccnc4cc(-c5ccc(CN6CCCCC6)o5)ccc34)cc2)nc1 [GW567143] | 0%
57 | COc1cccc(CC(=O)N2CCc3cc(-c4cn(C)c5ncnc(N)c45)ccc32)c1 [GSK2608899] | 98.4%
58 | COc1ccc(C)c(Nc2ccnc(Nc3ccc(-c4cnc[nH]4)cc3)n2)c1.Cl [GW784041] | 2%
59 | CCNC(=O)/C=C/c1n[nH]c2cc(Sc3ccccc3C(=O)NC)ccc12 | 10%
60 | Cl.N#CCc1ccc(Nc2nccc(Nc3ccc(Oc4ccccc4)cc3)n2)cc1 [GW639905] | 0%
61 | CC(=O)Nc1cn2nc(Oc3cccc(NC(=O)c4cccc(C(F)(F)F)c4)c3)ccc2n1 | 29%
62 | CCNc1nccc(-c2c(-c3ccc(F)cc3)ncn2C2CCN(C)CC2)n1 | 19%
63 | COC(=O)Nc1nc2cc(Oc3ccc(NC(=O)Nc4cccc(SC)c4)cc3)ccc2[nH]1.Cl [GW697999] | 8%
64 | Fc1cc(Cl)ccc1Nc1ccnc2cc(-c3ccc(CN4CCOCC4)o3)ccc12 [GW560109] | 0%
65 | NCCC(NC(=O)c1cc(Br)c(-c2ccnc3[nH]ccc23)s1)c1ccccc1.O=C(O)C(F)(F)F.O=C(O)C(F)(F)F (stereo not shown) [GSK1307810] | 58%
66 | Cc1ccc(O)cc1Nc1ccnc2cc(-c3ccc(CN4CCCCC4)o3)ccc12 [GW557777] | 7%
67 | CCn1cnc2c(NCc3ccccc3)ncnc21 [SKF-96418] | 0%
68 | CN(c1ccc(F)c(NC(=O)c2cccc(OC(C)(C)C#N)c2Cl)c1)c1ccc2nc(NC(=O)C3CC3)sc2n1 | 0%
69 | Cn1cc(-c2ccc3c(c2)CCN3C(=O)Cc2cc(F)cc(F)c2F)c2c(N)ncnc21 [GSK2634140] | 86%
70 | CN(C)c1ncnc2nc[nH]c12 [SKF-31736] | 0%
71 | O=C(O)C(F)(F)F.O=c1[nH]ccc2nc(N[C@@H]3CCNC3)nc(Nc3ccc4c(c3)S(=O)(=O)CC4)c12 [GSK2181306] | 0%
72 | Cn1cc(-c2cnc(N)c3c(-c4ccc5c(c4)CCN5C(=O)Cc4ccccc4)csc23)cn1 [GSK2593074] | 18%
73 | Cc1ccc(NC(=O)c2ccc(Cl)c(Cl)c2)cc1-c1ccc(C(=O)Nc2ccncc2)cc1 [GSK1398460] | 13%
